Compound activity deposited in PubChem BioAssay by several laboratories.
NALP3 yeast inh – NALP3 inhibition in yeast. Yeast reconstituted NLRP3/ASC/caspase-1, beta-gal luminescence, 24 h. inhibition, % at 10 µM. 330,000 compounds, 0.39% hits;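 active = inhibition of 50% or more; inactive = inhibition below 50%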;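 also: plate controls were induced DMSO wells for no effect and uninduced yeast grown without galactose for full effect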
SKKanGAS inh – inhibitors of SKKanGAS S. pyogenes growth in kanamycin (SK-promoter or general growth effect) | inhibition, % at 7.5 µM | 300,000 compounds, 1.3% hits | BacTiter-Glo, 6 h;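 active = mean replicate score, as percent of positive control median, at least 50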;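 also: strain carries kanamycin resistance gene driven by streptokinase promoter and grows in 40 µg/ml kanamycin; loss of luminescence reflects streptokinase promoter inhibition or plain growth inhibition; 0% = median of DMSO wells and 100% = positive control at its reference dose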
tim10-1 inh – tim10-1 yeast growth inhibition | AID 463190 | S. cerevisiae tim10-1 ts strain growth, BacTiter-Glo, 24 h | 330,000 compounds, 2.2% hits | inhibition, % at 20 µM;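 active = inhibition of at least 40%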;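 also: mutant grown at 25 °C; 0% = DMSO wells with yeast and 100% = wells holding no yeast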
tim23-1 inh – tim23-1 yeast growth inhibition; S. cerevisiae tim23-1 growth, BacTiter-Glo luminescence, 24 h; 330,000 compounds, 1.3% hits; inhibition, % at 20 µM;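 active = growth inhibition of the mutant yeast at or above 50%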;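 also: temperature-sensitive mutant grown at 25 °C; plate controls were DMSO-treated mutant yeast for no effect and medium wells lacking yeast for full effect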
PfHsp90 yeast 2 – growth inhibition of yeast expressing Plasmodium Hsp90; 310,000 compounds, 0.32% hits; inhibition, % at 9.4 µM; S. cerevisiae expressing PfHsp90, BacTiter-Glo ATP, 48 h; yeast lacking PDR1 and PDR3 efflux regulators;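 active = every replicate shows inhibition above about 80%, whatever the replicate mean, limit read from the data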;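 also: 0% = DMSO neutral controls and 100% = 20 µM radicicol positive controls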
TIM10 inh – inhibits growth of TIM10 yeast strain. S. cerevisiae TIM10 strain growth, BacTiter-Glo luminescence, 24 h. inhibition, % at 10 µM. 330,000 compounds, 1.4% hits;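 active = inhibition of 40% or more at the single tested concentration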;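 also: wild-type TIM10 isogenic control strain grown at permissive 25 °C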
TIM10 conf – confirmation of TIM10 yeast growth inhibitors; inhibition, % at 10 µM; 4,600 compounds, 63% hits; shares compounds with TIM10 inh; S. cerevisiae tim10 strain growth, BacTiter-Glo luminescence, 24 h;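 active = inhibition of yeast growth at or above a set limit in either of two replicates at 10 µM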;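 also: this counterscreen used the strain with wild-type TIM10; 0% = yeast with DMSO and 100% = medium wells lacking yeast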
Active calls of the source: *; nt = no result shown. Hits are enriched below; roughly 4.6% of the tested compounds scored in any of these assays.

SMILES	NALP3 yeast inh	SKKanGAS inh	tim10-1 inh	tim23-1 inh	PfHsp90 yeast 2	TIM10 inh	TIM10 conf
Cn1c(=O)c2c(-c3ccccc3)n3c4ccccc4ncc3c2n(C)c1=O	17.5	1.2	23.9	16.9	nt	41.8*	-15.7
C=CCNC(=S)N/N=C/c1ccc(C(F)(F)F)cc1	6.0	1.6	22.0	44.0	-9.7	40.4*	20.3
COc1ccc(NC(NC(=O)c2ccc(OC)cc2)C(Cl)(Cl)Cl)cc1 (stereo unspecified)	-1.7	6.7	33.1	35.2	-1.2	41.7*	26.5*
COc1ccc(Nc2nc(Cl)c(C=O)s2)cc1	10.8	1.5	28.6	43.9	nt	46.4*	18.2
O=C(CCc1nnc2n(Cc3ccccc3Cl)c(=O)c3ccccc3n12)NCCCN1CCOCC1	4.1	-2.3	2.9	4.3	-11.4	0.2	nt
COc1ccc(/C=C/C(=O)c2ccc(Cl)cc2)c(OC)c1	16.1	-0.9	28.3	25.9	13.5	44.0*	26.2
Nc1ccc(N=Nc2ccccc2)c(N)n1	25.4	1.6	-1.5	7.4	-24.1	11.6	nt
COC(=O)c1ccc2nc(Nc3nc4ccc(F)cc4s3)sc2c1	nt	19.1	nt	nt	-22.6	nt	nt
Cc1ccccc1C(N)c1ccncc1 (stereo unspecified)	1.2	5.1	-7.1	-8.4	-14.9	81.2*	3.3
CCOC(=O)c1cccc2c(=O)c(C(=O)c3ccc(Cl)cc3)c(C(=O)OC)[nH]c12	15.0	-0.8	-3.0	8.3	5.2	-3.1	nt
CCOc1ccc(S(=O)(=O)n2c([N+](=O)[O-])cnc2C)c(C)c1C	15.4	-4.0	-2.2	11.6	1.7	97.2*	10.6
CC(C)(C)C(=O)NC(=S)Nc1cc(C(F)(F)F)ccc1N1CCOCC1	4.8	-6.5	38.6	37.5	6.1	47.6*	25.1
O=C(Nc1nnc(SCc2ccc(F)cc2)s1)c1cccnc1Cl	11.8	12.0	12.2	11.0	-19.8	15.2	nt
O=S(=O)(Nc1cc(Cl)ccc1N1CCCCC1)c1cccs1	0.4	8.2	37.3	33.4	31.6	40.4*	19.7
CCOC(=O)NC(=S)Nc1ccc(C(C)(C)C)cc1Br	21.0	9.2	38.3	45.5	2.0	49.5*	38.6*
CCOc1cc(/C=C2\SC(=NC)N(C)C2=O)c(Br)cc1OC(C)=O	-31.6	6.9	34.2	29.0	-7.9	82.4*	29.1
Cc1nc2c(ccc3nc(NC(=O)Cc4ccccc4)sc32)s1	26.0	9.2	37.8	36.6	5.8	42.0*	45.2*
CCOc1ccc(/C=N/N(C)c2ccccc2)cc1OC	31.5	-5.8	16.5	6.5	-23.4	-1.2	nt
CS(=O)(=O)N(Cc1ccccc1)c1ccccc1C(=O)N1CCN(c2ccccc2)CC1	11.8	-4.5	24.4	22.9	nt	18.7	nt
CS(=O)(=O)c1cccc(C(=O)OCC(=O)NCc2cccs2)c1	-3.0	nt	5.4	3.5	-6.1	72.1*	-7.6
CC(C)N(Cc1ccccc1)C(=O)COC(=O)c1cc(S(=O)(=O)N(C)C)ccc1N1CCCC1	13.7	nt	5.8	5.2	-1.2	2.3	nt
COc1nnc(-c2ccc(N3CCOCC3)c(NC(=O)C3CCCCC3)c2)c2ccccc12	-5.9	-7.6	34.7	33.2	-9.6	41.0*	24.9
N#C/C(=C\c1ccc(C(=O)O)cc1)S(=O)(=O)c1cc(Br)ccc1Br	13.3	-0.2	32.4	45.2	nt	42.5*	18.3
O=C(Nc1nc(-c2cccs2)cs1)c1ccc([N+](=O)[O-])o1	16.9	nt	11.7	44.7	84.5*	62.5*	87.2*
Cc1ccc(-c2nc3cc(NS(=O)(=O)c4ccc(C)cc4)ccc3o2)cc1	6.7	84.6*	35.4	34.5	-11.5	44.8*	37.0*
SMILES	NALP3 yeast inh	SKKanGAS inh	tim10-1 inh	tim23-1 inh	PfHsp90 yeast 2	TIM10 inh	TIM10 conf
CCc1ccc(N2C(=O)C(Cl)=C(Nc3ccc(C(=O)N4CCCC4)cc3)C2=O)cc1	24.9	nt	29.9	33.7	nt	50.4*	41.7*
O=C(CN1CCN(Cc2ccccc2)CC1)NNC(=O)c1ccccc1	13.2	nt	-11.0	-1.0	-5.7	-11.3	nt
CCOC(=O)Cc1nnc(Nc2ccc(C)cc2C)c2ccccc12	4.3	3.8	23.0	16.3	-9.2	16.9	nt
C=CCn1c(-c2ccc(OC)cc2)csc1=Nc1c(C)n(C)n(-c2ccccc2)c1=O	5.6	9.4	36.6	48.3	-25.3	41.7*	33.1*
COc1ccc(OC)c(NC(=O)CSc2nc3[nH]c(=O)[nH]c(=O)c3s2)c1	nt	nt	nt	nt	10.7	nt	nt
Cc1cccc(NNC(N)=S)c1	3.0	-1.3	14.9	17.0	nt	14.3	nt
COc1cc2c(cc1OC)[C@@H](NC(=O)CCc1ccccc1)[C@H](O)C2	nt	nt	5.0	18.8	-2.8	-8.1	nt
S=C(NCc1cccs1)Nc1ccc(Br)cc1Cl	32.1	26.3	21.1	39.4	5.8	41.2*	46.0*
O=C(O)c1ccc(C2(c3ccc(C(=O)O)cc3)OC(=O)c3ccccc32)cc1	8.3	-4.2	-9.2	4.1	-1.7	2.9	nt
COc1ccc(CCc2nc(C)ccc2O)cc1	5.1	3.2	11.0	5.4	11.1	4.3	nt
CN(C)/C(=N\S(=O)(=O)c1ccccc1)c1ccc(F)cc1	12.0	1.7	-10.5	3.5	-19.4	61.5*	0.1
COc1ccc(NS(=O)(=O)c2cc(C(=O)N3CCN(C/C=C/c4ccccc4)CC3)ccc2C)cc1	11.1	-0.5	-2.5	0.0	-10.2	-0.2	nt
Brc1ccc(CSc2nnc(-c3cnccn3)n2Cc2ccco2)cc1	5.1	2.2	39.0	45.7	-20.1	44.7*	15.6
CC[C@H](C)Cc1cn([C@@H](CCCN=C(N)N)C(=O)NCCCCCCCCCCC(=O)N2CCNCC2)nn1	14.0	14.6	-24.4	-8.4	0.4	-9.7	nt
CCNC(=O)NC(=O)C(C)OC(=O)C1CCN(S(=O)(=O)c2ccc(C)c(C)c2)CC1 (stereo unspecified)	7.7	-4.3	0.4	6.0	-3.0	4.2	nt
COc1ccc(Oc2ccc(/C=C/C(=O)c3ccc(O)cc3)cc2[N+](=O)[O-])cc1	32.2	-10.8	30.5	49.2	-17.5	43.6*	38.9*
CN(C)CC1CCCCC1OC(=O)/C=C/c1ccccc1 (stereo unspecified)	-5.5	6.6	5.6	-3.1	-10.1	-2.3	nt
Cc1ccc(-c2nc3cc(N)ccc3o2)cc1	-11.7	4.1	36.4	25.1	1.5	40.9*	29.6*
CC(CCc1ccccc1)NC(=S)NC(=O)c1ccco1 (stereo unspecified)	29.5	4.3	7.7	43.9	-5.0	20.1	nt
COC(=O)n1c(=O)oc2cc(S(=O)(=O)N3CCOCC3)ccc21	-7.7	10.0	-0.9	16.1	nt	-2.6	nt
c1ccc(N=Nc2ccc3cccccc2-3)cc1	27.3	11.4	15.7	19.1	-0.7	10.5	nt
